According to PubChem BioAssay AID1508600 (Functional Genomics Laboratory (NCATS/FGL), 2020):
Screen size: about 53,000 sequences; about 3,700 (7%) were called active.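 The calls were made as follows: active = gene knockdowns whose robust z-score for IL-1 alpha signal is at least 2 or at most -2, so actives lie on both sides; inactive = the rest.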 This excerpt belongs to a sample that is enriched for actives.

Experiment: Components of the Cytosolic LPS Sensing Pathway: Gene Identification via Genome-wide siRNA Screen;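 also: robust z of the log signal after scaling to non-targeting control siRNA wells of the plate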
Settings: RAW264.7 macrophages, IL-1a HTRF, actives lie on both sides, screened at 100 nM (by protocol), cells primed 5 h with Pam3CSK4 first
In short: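 Knockdown: 100 nM siRNA, 48h, RAW264.7. Stimulation: Pam3CSK4 5 h, then LipidA via TransIT-TKO 24 h. Output: supernatant IL-1a HTRF, negative-control-normalized, log robust z-score; viability by CellTiter-Glo.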

z-score, inactive:
GCCAUUAAAGGUAACACUGTT against Tmbim7 0.0423, GCCACACGACAUGUGAUUCTT against C2cd4c -0.0403, CCGACGAUUCCUGAAGCUATT against Tada3 -0.275, GGUGGACAAGUUCAAAGCCTT against Atg4d -1.56, GGAUAUCAACAGAUACAUCTT against Serpina12 -0.493, GCCUUUGAGGUUAUGAUCATT against Klk7 -1.09, GGCAUCUCUUCCAAGUUGGTT against Mzt1 1.69, CCGAAGUGCCAUGCCAUUUTT against Pdlim1 0.399, CCAGAUGCUCGAUUCAGUGTT against Crim1 -0.44, GGAUCUUUGCUACAAAAACTT against Fhl5 0.48, GGUGAUUCAACUCACUUGUTT against Olfr1353 -1.33, GGAAACAUCCAAGAAAAAUTT against Ap1s2 -0.489, CCGACAGACUCACAUACUGTT against Trex1 -0.942, GGUGUCAGGAUUUUAUAACTT against Etfbkmt -0.182, GCUAUUGGGUAAUUUGCUUTT against Slco4a1 0.436, CGAAAACAAUUACGUCUAUTT against Rfwd3 1.15, CCUGAGACUGCAUCUUUUCTT against Slc10a7 -0.693, GGGCGUGAAUUCAGAGAUUTT against Pcdhgb5 -0.00376, CCGAAUCUGUCGUCAAGGUTT against Trem3 0.552, GCAUGACUCUCAGGUCAAGTT against Lman2 1.54, GGAAUGCUAUCAGAGAAGATT against Zmym5 -0.0365, CGACAUUUUACUAAGAGAUTT against Idnk -0.895, GCUGAUCAUCCGUUUCACUTT against Hdc -0.227, UCCUAGAGUCAUCAUCAUATT against A530064D06Rik -0.44, GGGUUCUGUGUAAAUGUAUTT against Gzma 0.203, GGUGACACAGCUGCUUUUCTT against Dact2 0.107, CGUAAAACUCUUAGGCAUGTT against Npm1 1.13, GGGACCUUUUCAGGACCUUTT against Ucp2 -0.954, GGUUCAGCCAGAAUUUUCGTT against Lefty2 0.876, GCUUCCAGUCAGUGGUUACTT against Rara 1.07, GGGAUACUCCAGACAAGGUTT against Usp17ld 0.142, GCCACAACCACCUGAACUUTT against Amigo1 -0.854, GGAUCUCGAGCUGACAGAATT against Arhgap33os 1.31, CCACAGAUUACAUUUAUCCTT against Sephs1 -1.19, GGAACCUAAUUGAAUGGCUTT against Cmbl 0.985, CCGUUGAUAUCCACAUGAATT against Plod3 1.97, GGAGUCGAAUCUUCUCUAATT against Taco1 -1.07, GCUGUCCUUCUAUAACCCATT against Frmd5 -1.68, GGAAAGAAAAAUGAAGCUUTT against Tmem167b -0.548, GGACAAGAGGAGCUUUUGCTT against Id3 -0.446, GGUGUAUUUUUUCACUGUUTT against Olfr339 -1.52, GCUCUAUGGAUCCUUGGAGTT against Zfp574 0.772, GGAGGUCACCUUCUCAAACTT against Mrgprf 0.374, GGAAUUCGUAAAGAUUGCATT against Esrp2 -0.158, GUUACCUCGUGGAAAGCAUTT against Vmn1r43 -0.345, GCAUCAAUUCCCAAACCUUTT against Selenov -0.0263, CCACGCUACCUUCAAGAGATT against Clec14a 0.946, GGACUGGUUCAUCCUUGUGTT against G6pc 0.922, GGGCUGGGUCUUCAUAAUUTT against 6330549D23Rik 1.14, GCAGAGAUACCUAUCAAAGTT against Angptl4 1.16, GGGCAACAUUUUUCAGUGCTT against Prox1 0.722, GGAAUUCAAGGGCUCCACATT against Grip1 0.378, CCCACGGAGGCAAUAAAUATT against Crygn -0.155, GCUGGAGGACUCAUGUUCATT against Dimt1 -0.0153, GCGGAGGAGUUUUCUUCGATT against Susd4 0.93, CGACAACACAGUUAUUAUUTT against Pld1 0.338, GGUACUUAUGUGGAUUGGATT against Rint1 -0.272, GGUUUCAGAGCUAAACCCUTT against Larp4b 0.235, GAAGCCUAAUCCCUUAAUCTT against Oas1g 1.07, GGAUUCAAACUGGUUUUCATT against Ptcd3 1.8, GCUCAUCUCGAUUUGACUGTT against Cln3 -1.67, GCAGUAAGUCAGUGCCUCATT against Atxn1 1.51, GGCUAUGUUAAUUUGUCCCTT against Hc 0.00272, CGUAAACACUCCUAACUUUTT against Hif1a -0.543, GCAGGAGGAUUAGUAAAUUTT against Ier2 0.966, CGAUGGUCGAAGGAUUGUCTT against Tnfsf4 -0.837, GCCGAGAUGAGCUCCUAAUTT against Krt27 1.29, GGUCGUCCAGCUGAAGAACTT against Mecr 0.721, GGCCGACUUGAUCAAUAACTT against Hsp90aa1 -0.164, GCUUUUUAUCCGUGUCGAUTT against 4930474N05Rik 0.501, GGCUGGAUUAUUUUUUCUUTT against Usp4 0.921, ACCCUUUUGUUUACACUCUTT against Olfr763 -0.76, GGAUGGGAUGAAAAUUGAATT against Papolg -0.566, GUCUGCAUCACCUUCACCATT against Lhb -0.301, GCUUGACCUUUUUACUCCUTT against Siglece 0.262, GCUUCUAAGCUUUAGAGGGTT against Rassf10 -1, GGAUCAAAAAAAAACUGGATT against Sinhcaf 1.19, GGAUUAUGGUCUCAUUGUCTT against Exd2 0.0549, GGAUAUUCACUUUCAUAUGTT against Gulp1 1.25, GGAUUUGGAAAAUUGAUGCTT against Ahi1 0.97, CCUAUGUCAUCAUUGGAGUTT against Tmem45a2 -0.613, GGACUGAGAGGGAUGGUAATT against A530016L24Rik 0.293, GGACAGAUAGGAUUAGAGATT against Igfbp5 0.215, CCCAGCAACUACUGGAAACTT against Tas2r139 -0.293

z-score, active:
GCCUAUACUAUAGAAUUACTT against Sgsm2 2.2, GCCCGUGUGUAAGUGCAAATT against Wfikkn2 2.25, GGACCUGUCCAUCUUCAUCTT against Scn1b 3.87, GGCUAACCUGAGCAAACAGTT against Plvap -2.21, GCCUCGAGAUAUUCUUUGUTT against Snrnp200 -2.07, GGCCCUUCUGGACUAUCAUTT against Ccdc83 3.39, GGUUUGGUGUCAGAUGUCATT against Olfr1182 -2.32, GGAACUUGAACUAAAAAUGTT against Eaf1 2.5, GCUAUAGGGACCUCUGUCATT against Cdh5 -2.72, GGGCGGUUCAAAAGGUCAGTT against Cacnb1 2.27, GGUUCUUAGGAGUUAACUCTT against Klf16 2.71, CGAUGAGAGUCCACUCCCATT against Cox18 -3.19, GCCGCUAGCAUGGUCUAUUTT against Apoa5 2.51, GGAAGUUGGUGAGCUGGUATT against Ccl17 2.4, CCUCAAUUGCAUGUGACCUTT against Itgb1bp1 -2.32, GCUGCUCAGUUUCUUCCAATT against H4c9 2.08, GGCGUACGUAGACAAGUACTT against Scaf11 -2.23, GGACAUUUCUAUGUCUUUGTT against Cpt2 3.35, CGCUGCCUAAACAAGAUUATT against Cacna1f 3.28, GGAUCAGUACCCGUAUUUGTT against Plin2 -2.38, GGACAAGCAAGAAGGAAUUTT against Polr2j -2.43, CCGCUAUAUCACGGAGCAGTT against En1 2.45, GCUUUGAAAUCUGAAUCAGTT against Terf2 2.06
